The other results are listed elsewhere or left out. Calls of active or inactive are those of the source. The rule behind the calls is not given here.
The compounds below were run against Hepatocyte nuclear factor 4-alpha (Homo sapiens) (UniProt P41235) (assay: change in HNF4A binding to DNA, retest, confirmation, biochemical, fluorescence polarization, FITC-DNA (AID 1224897)). Conditions: 1 h, at 12.5 µM, active compounds read high.
Hepatocyte nuclear factor 4-alpha (Homo sapiens), sequence (P41235 whole entry, looked up): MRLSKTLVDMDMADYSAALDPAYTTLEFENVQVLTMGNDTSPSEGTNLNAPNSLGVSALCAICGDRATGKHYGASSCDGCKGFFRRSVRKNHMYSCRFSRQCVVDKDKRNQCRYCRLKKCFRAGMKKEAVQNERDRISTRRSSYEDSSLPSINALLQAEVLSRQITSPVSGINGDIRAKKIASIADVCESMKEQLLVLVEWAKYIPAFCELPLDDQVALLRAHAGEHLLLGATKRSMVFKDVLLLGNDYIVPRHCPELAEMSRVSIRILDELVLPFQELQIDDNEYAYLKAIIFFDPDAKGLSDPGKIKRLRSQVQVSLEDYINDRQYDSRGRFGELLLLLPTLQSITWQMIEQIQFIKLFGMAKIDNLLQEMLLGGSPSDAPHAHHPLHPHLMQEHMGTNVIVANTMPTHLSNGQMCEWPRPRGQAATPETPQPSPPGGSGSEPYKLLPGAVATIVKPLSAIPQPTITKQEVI

| Compound | activity change |
| --- | --- |
| Cn1c2ccccc2c2cc(/C=C(\NC(=O)c3ccccc3)C(=O)NCC(=O)O)ccc21 | 45.6% (active) |
| Cn1cccc1/C=C1\SC(=S)N(NC(=O)c2ccc(Cl)cc2)C1=O | 72.5% (active) |
| COc1ccc(-c2nc3cc(C)ccn3c2NC2CCCCC2)cc1SC1CCCCC1 | 37.6% (active) |
| Cc1cccc(COc2ccccc2/C=N/Nc2ccc([N+](=O)[O-])cc2)c1 | 56.9% (active) |
| C/C(=N/Nc1nc(-c2ccccc2)c(CC(=O)O)s1)c1ccccc1 | 57.6% (active) |
| O=C1/C(=C/c2coc3ccc(O)cc3c2=O)SC(=S)N1c1ccccc1 | 57% (active) |
| Fc1cccc(Cc2c(-c3cccc(Cl)c3)nc3ccc(Br)cn23)c1 | 51% (active) |
| CCC(C)N1C(=O)S/C(=C/c2ccc(Sc3nc4ccccc4[nH]3)o2)C1=O (centres undefined) | 76.4% (active) |
| C#CCOCCOCCOCCNc1nc(N2CCN(C(=O)C([C@@H](C)O)n3cc([C@@H](N)CCCCN)nn3)CC2)nc(N2CCN(C(=O)[C@H](CCCCN)n3cc(CN)nn3)CC2)n1 (some centres undefined) | 108% (active) |

Source: PubChem BioAssay AID1224897 (Sanford-Burnham Center for Chemical Genomics, 2016)
